Only some compounds are listed: those with a hit (about 15% of all), similar ones and a draw of the others.
HCMV inh – blocks human cytomegalovirus replication; HFF cells, HCMV-luciferase reporter, 72 h; stronger effect = lower value; activity change, negative = inhibition, % at 57.5 µM; hit rate 4.5% among 410,000; AID 1259415; in the data active = activity change below about -60%; inconclusive = no clear call, values can overlap the other calls; inactive = above about -39%
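Two compound doses tested in HFFs infected with HCMV-luciferase, MOI 1 PFU/cell, 72 h at 37C. Lysate luminescence read with OneGlo; data normalized against buffer-only and 10uM Salinomycin inhibitor controls.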
SARS PLpro yeast – blocks SARS-CoV papain-like protease in a yeast assay; S. cerevisiae expressing SARS-CoV PLpro, growth rescue; hit rate 0.19% among 330,000; AID 485353; Potency, µM (doses to about 32.9 µM), most hits filed as activators; calls by dose curve; also: nearly all actives have a fitted effect of over 55% in size
Pf growth 48h – P. falciparum growth inhibition at 48 hours (one generation). P. falciparum luciferase growth in erythrocytes, 48 h. AID 504832. hit rate 5.9% among 310,000. Potency, µM (highest dose often 28.7 µM), usual class: inhibitors
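Parasite viability was followed by luminescence of a genomically integrated firefly luciferase. Cultures held 0.1% parasitemia at 2% hematocrit (final), incubated under 5% CO2 at 37 C.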
Sm TGR block – blocks Schistosoma mansoni thioredoxin glutathione reductase; purified TGR, DTNB reduction, TNB absorbance 405 nm; Potency, µM (series often up to 114 µM), actives largely listed as inhibitors; hit rate 3% among 360,000; also: nearly all actives have a fitted effect of over 60% in size
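First, TGR (20 nM dispensed) and NADPH were mixed with compound. Second, a 15 min room-temperature incubation followed. Third, further NADPH and then DTNB were added to start the reaction. Finally, TNB absorbance was monitored kinetically.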
HCV inhibitor – HCV inhibition; Huh7.5.1 HCVcc-Cre infection, luciferase reporter, 44 h; Potency, µM (series often up to 41.8 µM), usual class: inhibitors; hit rate 3.4% among 340,000; AID 651820
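Infectious HCVcc-Cre (~0.5 moi) was added to cells just after compound, with cells seeded 4 h earlier at 1,000 per well. Luciferase activity after 44 h culture reported infection; substrate was incubated 15 min at room temperature before reading.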
Pf growth 96h – P. falciparum growth inhibition at 96 hour, primary screen for plastid delayed-death inhibitors. Potency, µM (series often up to 28.7 µM), most hits filed as inhibitors. hit rate 6.9% among 320,000. P. falciparum luciferase reporter growth, 96 h
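Two-generation exposure (96 h) targets delayed-death phenotype. Reporter parasites carrying integrated firefly luciferase, in red cells at 2% hematocrit and 0.05% parasitemia final, kept at 37 C, 5% CO2; luminescence loss indicates inhibition.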
A number is an active result; - = inactive; ? = inconclusive; . = not tested or not shown; [ ] = dose if it differs, or a comment. Unless noted, calls follow the shape of the dose curve; as a rule, active = well fitted curve in the direction sought with a large enough effect; inconclusive = small, poorly fitted or top-dose-only effect, or another doubt; inactive = no such curve, though single readings can be large; an effect the other way counts as inactive or inconclusive.

SMILES	HCMV inh	SARS PLpro yeast	Pf growth 48h	Sm TGR block	HCV inhibitor	Pf growth 96h
COc1ccc(OC)c(CNc2ncnc3onc(-c4ccc(Cl)cc4)c23)c1	?	.	.	-	.	.
O=C(c1ccccc1Cc1ccccc1)N1CCN(S(=O)(=O)c2ccccc2Br)CC1	-72	-	12µM	-	?	7.4µM
Cc1ccc(O)c(-c2cc(-c3ccccc3C)[nH]n2)c1	-	-	?	-	11µM	-
Cc1ccc(C(O)CN2C3=NCCCN3c3ccccc32)cc1 (stereo unspecified)	-	-	?	-	?	4.1µM
COc1ccc(NC(=O)c2ccc(-c3ccc(-c4noc(C)n4)cc3C)cc2)cc1N1CCN(C)CC1	-	.	3.29µM	-	?	2.62µM
COc1ccc(-n2c(-c3ccc(Br)cc3)c[n+]3c2CCCCC3)cc1	-87	-	1µM	-	-	0.59µM
OCc1c[nH]c2ccccc12	-	.	?	?	-	?
CC1CCN(C(=O)CSc2nnc(-c3cc4ccccc4cc3O)n2Cc2ccco2)CC1	-	-	12µM	?	?	-[5.75 µM]
COc1ccc(NC(=O)Cc2coc3cc(C)ccc23)cn1	-	-	-	-	-	?
O=C(Cn1c(=O)n(Cc2ccc(F)cc2)c(=O)c2sc3ccccc3c21)NCc1ccccc1Cl	-	.	.	-	.	.
Cc1cccc(NC(=O)Nc2ccc(Oc3c(F)c(F)c(F)c(F)c3F)cc2)c1	-	-	?	-	-	7.4µM
COc1ccccc1Nc1nn2c(=O)c3ccc(C(=O)NCCCOC(C)C)cc3nc2s1	?	.	.	-	.	.
Cc1ccc2[nH]c(C)c(/C=C/c3cc[n+](C)cc3)c2c1	-100	-	?	-	?	-
O=C(c1ccccc1F)N1C[C@@H]2[C@H](c3ccccc31)[C@H](CO)N2C(=O)c1ccccc1	-	.	.	.	.	.
NC(N)=NS(=O)(=O)c1ccc(NC(=S)NC(=O)/C=C/c2ccco2)cc1	-	-	-	-	-	-
O=C(C(=O)N1CCCCC1)c1cn(CC(=O)N2CCCCCC2)c2ccccc12	-	-	?	-	-	12µM
Cc1ccc(S(=O)(=O)c2nnn3c2nc(N2CCN(c4ccc(F)cc4)CC2)c2cc(Cl)ccc23)cc1C	-	.	.	-	.	.
COc1cccc(/C=N/NC(=O)c2nc(-c3ccccc3)cc(-c3ccccc3)n2)c1	-	-	10.4µM	-	-	-
CCOC(=O)c1c(NCc2ccccc2)n[nH]c1C	-	-	-	-	-	-
CC1(C)CC(=O)C(=CN2CCN(C(=O)c3ccco3)CC2)C(=O)C1	-	-	.	?	-	?
CCCCn1c(N)c(N(CCOC)C(=O)C2CCN(S(=O)(=O)c3ccc(F)cc3)CC2)c(=O)[nH]c1=O	-	-	-	-	-	-
CC(=O)Nc1nonc1-c1nc2ccccc2n1Cc1ccccc1	-	-	12µM	-	?	.
CCc1cc2c(SCC(=O)N(C)C3CCS(=O)(=O)C3)ncnc2s1 (stereo unspecified)	-	-	-	-	-	-
Cc1cc(Cl)ccc1NC(=O)CCS(=O)(=O)c1cc2c(cc1C)NC(=O)CO2	-	.	.	-	.	.
COc1ccc(CC(=O)Nc2sc3c(c2C(=O)Nc2cccc(C)c2)CCCCC3)cc1	-	.	.	-	.	.
SMILES	HCMV inh	SARS PLpro yeast	Pf growth 48h	Sm TGR block	HCV inhibitor	Pf growth 96h
Cc1cc(C(=O)CSc2nnc(-c3ccccc3)o2)c(C)n1CC1COc2ccccc2O1 (stereo unspecified)	-	-	?	-	-	3.3µM
O=C(c1cccc2ccccc12)N1CCN(Cc2ccccc2F)CC1	-	-	-	-	-	?
Cc1nc(NCCCn2ccnc2)c2ccccc2n1	-	-	.	-[11.4 µM]	-	-
O=C(c1ccc2oc(CCCc3ccccc3)nc2c1)N1CCCC(CCCO)C1 (stereo unspecified)	-60.6	-	-	-	-	?
Cc1ccc(C)c(Nc2nn3c(=O)c4ccc(C(=O)NCc5cccnc5)cc4nc3s2)c1	-	-	-	-	-	-
CN(CCOc1ccc(Cl)cc1)C(=O)c1cccc(S(=O)(=O)N2CCN(c3ccccc3)CC2)c1	-	.	.	.	3.5µM	.
O=C(/C=C/c1ccco1)NC(=S)Nc1cccc(-c2nc3ccccc3s2)c1	-	.	.	.	10µM	.
Cc1ccc(NC(=O)CN(C)C(=O)COc2cc(F)ccc2[N+](=O)[O-])cc1	-	-	-	-	-	-
CC(C)(C)C(=O)Nc1c(C(=O)N2CCN(c3ccc(F)cc3)CC2)oc2ccccc12	-82	.	.	-	.	.
COc1ccc2sc(N(Cc3cccnc3)C(=O)c3cccs3)nc2c1	?	.	.	-	.	.
CCN(CC(=O)Nc1ccccc1C(F)(F)F)C(=O)c1ccc2c(c1)NC(=O)C(C)S2 (stereo unspecified)	-	.	.	.	.	.
CC1CCN(CC(=O)N2c3ccccc3CC2C)CC1 (stereo unspecified)	-	-	-	-	-	0.59µM
COc1cc(/C=C/C(=O)OCC(=O)N2CCCCCC2)cc(OC)c1OC	-	.	.	.	.	.
CCOC(=O)N1CCN(c2nc(-c3ccco3)cc(C(F)(F)F)n2)CC1	-62	-	-	-	?	-
C/C=C(\C)C(=O)NCCN1C2=NC[C@@H](C)N2C[C@@H]1Cc1ccc(OC)cc1	-	-	-	-	-	-
CCN1C(=NCc2cc(OC)c(OC)c(OC)c2)N[C@@H](c2cccc(F)c2)C(C(=O)OC)=C1C	.	-	5.2µM	-	.	10µM
CC1(C(=O)N/N=C/c2ccc([N+](=O)[O-])o2)CC1(Br)Br (stereo unspecified)	-60	-	?	?	?	10µM
COC(=O)c1ccc(NC(=O)CC2C(=O)N(c3ccc(Cl)cc3)C(=O)N2Cc2ccco2)cc1 (stereo unspecified)	-	.	.	-	.	.
CC(C)(C)c1ccc(CC(=O)N2CCC2(C)C(=O)Nc2ccc3[nH]ncc3c2)cc1 (stereo unspecified)	-86	.	.	.	.	.
CCOC(=O)[C@]12CCC=C1N(Cc1cccc3ccccc13)C(=O)[C@H](CC(=O)N1CCN(C(=O)C3CC3)CC1)C2	-	.	.	.	.	.
O=C(COc1ccc(Cl)cc1)Nc1cnn(Cc2c(Cl)cccc2Cl)c1	-	-	-	-	?	?
CCOC(=O)c1cnn(-c2sc(C(=O)OCC)c(C)c2C(=O)OCC)c1N	-68	.	.	.	?	.
Cc1ccc(S(=O)(=O)c2nc(Nc3ccccc3)sc2Cl)cc1	-74	-	-	-	11µM	-
COc1ccccc1CCNC(=O)Cc1c(C)c2cc3c(C)coc3cc2oc1=O	-	.	.	-	.	.
CCOC(=O)Cc1ccc(NC(=O)c2ccccc2Br)cc1	-	-	-	.	-	-
COc1ccc(CCN(C)C(=O)C2CCN(C(=O)Nc3ccccc3)CC2)cc1OC	-	-	-	-	-	-
Cc1ccccc1OCCn1cc(C(=O)O)c2ccccc21	-	-	-	-	-	-
COCCCNC(=O)CCCN1C(=O)CCn2nc(-c3cn(C)c4ccccc34)cc21	-	.	.	-	.	.
CC(C)Nc1nc(-c2ccccc2)nc(-n2ccnc2)n1	-	-	2.3µM	-	2.8µM	-
